Laboratory results: article PMC7819943, “Rice protein-binding microarrays: a tool to detect cis-acting elements near promoter regions in rice”
The full ranking holds about 39,000 sequences; the median of “fluorescence intensity (a.u.)” is about 4,300, and the highest 2% start at about 39,000. Many of the other results were omitted from the sample, so the highest values are more common in it than they were.

molecular target: T1, OsSMF1 (Oryza sativa, UniProt Q6ZLB0 1-436); test: protein-binding microarray (RPBM); PBS, 2% BSA, 51.3 ng/ul salmon testes DNA, 50 uM zinc acetate, 200 nM TF, 25 C, 1 h; high values mean tight binding; settings: protein: recombinant; tags: N-terminal polyhistidine and DsRed monomer fusion (pET32a); chain copies: 2; label: CyDye5-dUTP incorporated in the synthesized complementary strand; 3' TTTTT single-stranded linker to array surface; dsDNA, one strand shown
T1 sequence: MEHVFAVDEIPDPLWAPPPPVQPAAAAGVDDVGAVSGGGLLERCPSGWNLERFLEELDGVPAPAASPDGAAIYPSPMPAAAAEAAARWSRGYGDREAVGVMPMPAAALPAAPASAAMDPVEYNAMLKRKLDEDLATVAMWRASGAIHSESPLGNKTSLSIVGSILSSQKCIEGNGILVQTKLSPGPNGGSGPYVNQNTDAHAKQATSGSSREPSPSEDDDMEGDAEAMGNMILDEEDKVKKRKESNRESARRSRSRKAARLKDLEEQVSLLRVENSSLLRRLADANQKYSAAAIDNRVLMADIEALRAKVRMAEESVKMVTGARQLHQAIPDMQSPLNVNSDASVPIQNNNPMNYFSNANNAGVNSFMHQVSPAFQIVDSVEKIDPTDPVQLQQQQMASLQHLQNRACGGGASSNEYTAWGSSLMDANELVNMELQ
In short: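 Using Ni–NTA, transcription factors fused N-terminally to polyhistidine and DsRed were purified after expression in E. coli BL21-CodonPlus. These were incubated at 200 nM with a blocked, double-stranded custom Agilent array for 1 h at 25 °C in a buffer containing 50 µM zinc acetate, and the array was washed. The binding signal is per-feature fluorescence intensity (arbitrary units) on an Axon 4000B scanner.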

Sequence | binding signal
AATCAATACAAAGTCTGAAAGCCATTATGGTGGCAGTAATCGGAGTCACCTAGTGCAG | 61300 fluorescence intensity (a.u.)
GATGCAAAGAGAGCTACTAGCTGAGTTGGATGGAATTAACCGGAGTCACCTAGTGCAG | 5550 fluorescence intensity (a.u.)
TCACGAGCCGACACGTGTCTCCTGACGTGGTACCCTTTCCCGGAGTCACCTAGTGCAG | 21900 fluorescence intensity (a.u.)
GCGCCGCGGTGGAGGCGAGTGGGCGACACGTGGGAAGTGGCGGAGTCACCTAGTGCAG | 6610 fluorescence intensity (a.u.)
TTCACTCGAGGAGGCGGCGGAGGCAGTCCACGTCAGCAACCGGAGTCACCTAGTGCAG | 39000 fluorescence intensity (a.u.)
TACGATGAGTCATTTATTGATTATTGTATTAATGTTCCTTCGGAGTCACCTAGTGCAG | 11500 fluorescence intensity (a.u.)
CTTTCTTTCTTTCTTTGTGCCCAACTCTGACACGACTCACCGGAGTCACCTAGTGCAG | 5180 fluorescence intensity (a.u.)
AAATCAGGAAATGAAAAGCTAGGGTTTTAGGTATTGTAATCGGAGTCACCTAGTGCAG | 40800 fluorescence intensity (a.u.)
CAGGTGGTGGTGGCCATTAGTTAGTGGCAAATGTGGAAGGCGGAGTCACCTAGTGCAG | 3220 fluorescence intensity (a.u.)
GAGAAATGACGACACATCCTCTCGAGTGATCAGGATCCGTCGGAGTCACCTAGTGCAG | 3590 fluorescence intensity (a.u.)
GTGCGGATGGGGAGGTGTGGTGGAAGGGTGGACAGTGGAGCGGAGTCACCTAGTGCAG | 3410 fluorescence intensity (a.u.)
TTGAGATATAATTGCTACGTAAGTGCCACGTCAATGCCACCGGAGTCACCTAGTGCAG | 21400 fluorescence intensity (a.u.)
GAGCTCCACCTCCTCGCGTGCCCACGCCATCCATGGCTTCCGGAGTCACCTAGTGCAG | 4500 fluorescence intensity (a.u.)
GATTACATGTAGACTATTTATCTACGTGGACAAAATCTCTCGGAGTCACCTAGTGCAG | 13100 fluorescence intensity (a.u.)
TGATGCTACAATAAACATTTACTAATGACGGATTAATTAGCGGAGTCACCTAGTGCAG | 3430 fluorescence intensity (a.u.)
GAAGTGTCCATATTGAGTCATTTGTCCATTTGCCCAGGCACGGAGTCACCTAGTGCAG | 4960 fluorescence intensity (a.u.)
TAGTTAATAAAAGTCAAAATGAAGTCACAATTTGCCACGTCGGAGTCACCTAGTGCAG | 8180 fluorescence intensity (a.u.)
GATCGACGGCGACGCCCCTGGAAGGAGCGGAATAGACCACCGGAGTCACCTAGTGCAG | 46700 fluorescence intensity (a.u.)
CGCGGCGCGCACACGCCATGCCGGCATGCCGTGGCATACCCGGAGTCACCTAGTGCAG | 3990 fluorescence intensity (a.u.)
ACGGCGGGAACAATTGTGGGCGGTGGCCTTGGCCGAATCGCGGAGTCACCTAGTGCAG | 55000 fluorescence intensity (a.u.)
CAACACCCAACCCCAATTGGTCGCGGTGGGTCGGACGGACCGGAGTCACCTAGTGCAG | 34900 fluorescence intensity (a.u.)
TCAAGTCATGAATTCTCCTATTTCAAGTCACTTCAGAAGTCGGAGTCACCTAGTGCAG | 3330 fluorescence intensity (a.u.)

Sequence | binding signal
CTTCTTCGGGCCTTCTTTCAGAACTTTGGGTGGGCCTCACCGGAGTCACCTAGTGCAG | 64300 fluorescence intensity (a.u.)
ATTGATGTGAAGAACAAATAGTCAATATTATTCTGTATATCGGAGTCACCTAGTGCAG | 16900 fluorescence intensity (a.u.)
AGTGCTTTATTTTGCTGATTCATTGTTAAAATTGCCTCTACGGAGTCACCTAGTGCAG | 5500 fluorescence intensity (a.u.)
ATATAGATCATCATCAAGACTACGTATTATTCACTATTCACGGAGTCACCTAGTGCAG | 3160 fluorescence intensity (a.u.)
TTAGCCCTTCCTCTCCTGCTTCCGCCCTTCCATGGCAATGCGGAGTCACCTAGTGCAG | 46700 fluorescence intensity (a.u.)
AGATTAAGGAGTCCTCCATCTATATAATCCAATCTATCTCCGGAGTCACCTAGTGCAG | 21400 fluorescence intensity (a.u.)
CACGAGCTGGTGGGCATCGAGGACTCCACACACGCGCATCCGGAGTCACCTAGTGCAG | 42800 fluorescence intensity (a.u.)
GAGAGCTCCCTTTTCGTACCACCTCGCCGCGTCGGCTGCTCGGAGTCACCTAGTGCAG | 4870 fluorescence intensity (a.u.)
TTTGCATGCTTCATTACCACCTTCATCCACGTTGAAAGTACGGAGTCACCTAGTGCAG | 4160 fluorescence intensity (a.u.)
CCCTTCCTTCCTTCCTTTGCATCATCATCATCAACCCAATCGGAGTCACCTAGTGCAG | 4440 fluorescence intensity (a.u.)
GGGCGGAGCGGGGCGGAGGGAGAGGAGGGAGAGGAGGGAGCGGAGTCACCTAGTGCAG | 4920 fluorescence intensity (a.u.)
TTTCCCCGGTGGATCGTGTTCGGACACGTCGCGGCCCCTCCGGAGTCACCTAGTGCAG | 6200 fluorescence intensity (a.u.)
CTCGGGGTTAAGCAGAGGTTATCGTCCCCGCCGCAGGTTACGGAGTCACCTAGTGCAG | 4020 fluorescence intensity (a.u.)
TTTTCCAACTTACCTCCTTCATTTTCCACGCGCACATTTTCGGAGTCACCTAGTGCAG | 65500 fluorescence intensity (a.u.)
GAAGCCCTAGCCTAGGAGTGAGAGGTCCCACGTCTTCCCCCGGAGTCACCTAGTGCAG | 3780 fluorescence intensity (a.u.)
ACCTTCATTGGATCTGCCTCCCTGCAAGCCTCTGCCTCAACGGAGTCACCTAGTGCAG | 43300 fluorescence intensity (a.u.)
GCGTCATCATGACATGCCACGTCAGCACATGGAGCGGGTTCGGAGTCACCTAGTGCAG | 26100 fluorescence intensity (a.u.)
AAGTTATACTTAAAGTATTATAAATAATAAAGTAAGTCACCGGAGTCACCTAGTGCAG | 34100 fluorescence intensity (a.u.)
CATGAGGAGGATGCTGACGTCTCGAGGTGAAGGCCGCAATCGGAGTCACCTAGTGCAG | 4970 fluorescence intensity (a.u.)
CAATCCCCTAGCCTCGCCACCCGCCACGTGTCGTCCCGCGCGGAGTCACCTAGTGCAG | 13500 fluorescence intensity (a.u.)
AGAGGAGCATCTTCTCGCCTGAGATTCCGTCGACGCCATTCGGAGTCACCTAGTGCAG | 3540 fluorescence intensity (a.u.)
